# Assays:
# [1] = molecular target: T1, Serine/threonine-protein kinase 17A (Homo sapiens) (UniProt Q9UEE5); conditions: at 10 µM
# T1 sequence (whole entry): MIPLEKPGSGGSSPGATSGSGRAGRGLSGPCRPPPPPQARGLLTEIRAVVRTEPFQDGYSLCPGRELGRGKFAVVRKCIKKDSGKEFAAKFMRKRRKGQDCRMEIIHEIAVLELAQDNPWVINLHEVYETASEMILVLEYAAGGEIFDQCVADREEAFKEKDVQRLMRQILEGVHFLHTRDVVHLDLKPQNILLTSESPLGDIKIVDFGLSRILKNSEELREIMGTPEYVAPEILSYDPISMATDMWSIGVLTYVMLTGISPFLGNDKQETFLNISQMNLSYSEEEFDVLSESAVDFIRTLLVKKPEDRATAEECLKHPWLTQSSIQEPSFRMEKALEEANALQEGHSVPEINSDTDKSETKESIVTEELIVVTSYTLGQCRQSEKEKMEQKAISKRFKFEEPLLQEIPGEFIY
# [2] = molecular target: T2, Dual specificity tyrosine-phosphorylation-regulated kinase 2 (Homo sapiens) (UniProt Q92630); conditions: at 1 µM
# T2 sequence (whole entry): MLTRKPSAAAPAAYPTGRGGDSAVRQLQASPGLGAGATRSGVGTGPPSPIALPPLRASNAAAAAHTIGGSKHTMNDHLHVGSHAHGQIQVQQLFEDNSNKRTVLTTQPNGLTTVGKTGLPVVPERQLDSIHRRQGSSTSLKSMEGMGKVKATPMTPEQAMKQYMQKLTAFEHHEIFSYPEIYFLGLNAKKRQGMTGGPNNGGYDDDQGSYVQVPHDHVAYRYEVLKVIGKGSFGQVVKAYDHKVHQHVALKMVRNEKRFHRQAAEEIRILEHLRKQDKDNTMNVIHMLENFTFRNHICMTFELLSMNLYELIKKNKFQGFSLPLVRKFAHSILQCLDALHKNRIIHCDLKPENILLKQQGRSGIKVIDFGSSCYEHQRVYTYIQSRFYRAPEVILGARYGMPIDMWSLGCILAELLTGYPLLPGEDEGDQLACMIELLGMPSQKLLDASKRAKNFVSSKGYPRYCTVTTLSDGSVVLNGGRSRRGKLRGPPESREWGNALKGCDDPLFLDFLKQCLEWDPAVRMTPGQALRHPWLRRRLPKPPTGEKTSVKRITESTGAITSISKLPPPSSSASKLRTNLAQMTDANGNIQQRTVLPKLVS
# [3] = molecular target: T2, Dual specificity tyrosine-phosphorylation-regulated kinase 2 (Homo sapiens); conditions: at 10 µM
# [4] = molecular target: T3, Ephrin type-A receptor 1 (Homo sapiens) (UniProt P21709); conditions: at 1 µM
# T3 sequence (whole entry): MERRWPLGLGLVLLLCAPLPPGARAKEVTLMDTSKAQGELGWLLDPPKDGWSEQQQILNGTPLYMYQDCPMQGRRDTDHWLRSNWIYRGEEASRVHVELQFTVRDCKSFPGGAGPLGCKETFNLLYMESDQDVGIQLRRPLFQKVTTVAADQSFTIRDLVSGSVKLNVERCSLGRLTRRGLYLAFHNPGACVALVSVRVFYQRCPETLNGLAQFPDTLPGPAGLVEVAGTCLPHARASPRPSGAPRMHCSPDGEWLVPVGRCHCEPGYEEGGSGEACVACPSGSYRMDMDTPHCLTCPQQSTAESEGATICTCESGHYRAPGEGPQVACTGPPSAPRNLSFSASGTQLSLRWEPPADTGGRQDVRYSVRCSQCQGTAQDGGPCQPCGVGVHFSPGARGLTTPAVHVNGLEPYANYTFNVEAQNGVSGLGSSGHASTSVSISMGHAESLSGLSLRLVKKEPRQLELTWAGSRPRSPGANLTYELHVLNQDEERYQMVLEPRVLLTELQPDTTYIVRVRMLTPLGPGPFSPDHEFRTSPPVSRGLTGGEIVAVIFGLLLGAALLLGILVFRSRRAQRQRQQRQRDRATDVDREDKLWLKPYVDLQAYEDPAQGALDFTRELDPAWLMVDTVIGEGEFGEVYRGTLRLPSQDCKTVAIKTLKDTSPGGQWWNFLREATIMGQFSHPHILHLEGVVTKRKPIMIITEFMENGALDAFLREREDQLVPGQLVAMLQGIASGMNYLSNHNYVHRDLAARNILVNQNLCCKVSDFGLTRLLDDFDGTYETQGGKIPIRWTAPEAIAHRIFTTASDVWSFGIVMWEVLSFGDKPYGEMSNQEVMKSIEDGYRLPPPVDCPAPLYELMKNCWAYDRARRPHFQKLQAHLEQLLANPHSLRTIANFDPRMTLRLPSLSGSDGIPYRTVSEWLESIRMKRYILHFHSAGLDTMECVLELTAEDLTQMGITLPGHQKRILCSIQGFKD
# [5] = molecular target: T3, Ephrin type-A receptor 1 (Homo sapiens); conditions: at 10 µM
# [6] = molecular target: Ephrin type-A receptor 2 (Homo sapiens) (UniProt P29317); conditions: at 1 µM
# Ephrin type-A receptor 2 (Homo sapiens), sequence (P29317 whole entry): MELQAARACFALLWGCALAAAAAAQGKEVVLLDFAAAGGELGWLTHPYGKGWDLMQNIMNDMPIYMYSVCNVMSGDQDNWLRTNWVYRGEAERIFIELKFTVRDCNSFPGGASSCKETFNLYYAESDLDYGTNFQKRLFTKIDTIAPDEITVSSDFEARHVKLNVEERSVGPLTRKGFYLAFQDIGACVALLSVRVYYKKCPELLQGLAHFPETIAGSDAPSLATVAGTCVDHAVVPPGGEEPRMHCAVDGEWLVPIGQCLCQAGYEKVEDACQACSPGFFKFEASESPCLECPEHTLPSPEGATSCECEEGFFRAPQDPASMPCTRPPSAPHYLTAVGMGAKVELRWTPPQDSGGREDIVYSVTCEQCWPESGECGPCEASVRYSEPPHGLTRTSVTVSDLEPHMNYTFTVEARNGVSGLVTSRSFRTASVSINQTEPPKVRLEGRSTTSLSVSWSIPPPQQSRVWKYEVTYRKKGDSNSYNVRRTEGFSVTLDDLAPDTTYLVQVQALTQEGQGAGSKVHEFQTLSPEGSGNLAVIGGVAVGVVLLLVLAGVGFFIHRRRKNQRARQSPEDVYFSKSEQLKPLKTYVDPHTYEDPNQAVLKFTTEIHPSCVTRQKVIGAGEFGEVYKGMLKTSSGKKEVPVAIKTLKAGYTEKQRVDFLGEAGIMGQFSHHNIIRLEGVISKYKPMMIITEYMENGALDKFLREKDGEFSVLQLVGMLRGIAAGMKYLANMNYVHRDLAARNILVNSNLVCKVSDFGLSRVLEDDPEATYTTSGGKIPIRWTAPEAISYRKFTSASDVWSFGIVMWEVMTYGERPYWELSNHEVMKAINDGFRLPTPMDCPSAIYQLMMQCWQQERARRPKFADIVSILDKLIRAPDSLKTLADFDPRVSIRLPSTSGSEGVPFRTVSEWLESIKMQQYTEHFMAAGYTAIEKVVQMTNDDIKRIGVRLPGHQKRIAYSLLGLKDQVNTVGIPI
# [7] = molecular target: Ephrin type-A receptor 2 (Homo sapiens) (UniProt P29317); conditions: at 10 µM
# [8] = molecular target: T4, Ephrin type-A receptor 3 (Homo sapiens) (UniProt P29320); conditions: at 1 µM
# T4 sequence (whole entry): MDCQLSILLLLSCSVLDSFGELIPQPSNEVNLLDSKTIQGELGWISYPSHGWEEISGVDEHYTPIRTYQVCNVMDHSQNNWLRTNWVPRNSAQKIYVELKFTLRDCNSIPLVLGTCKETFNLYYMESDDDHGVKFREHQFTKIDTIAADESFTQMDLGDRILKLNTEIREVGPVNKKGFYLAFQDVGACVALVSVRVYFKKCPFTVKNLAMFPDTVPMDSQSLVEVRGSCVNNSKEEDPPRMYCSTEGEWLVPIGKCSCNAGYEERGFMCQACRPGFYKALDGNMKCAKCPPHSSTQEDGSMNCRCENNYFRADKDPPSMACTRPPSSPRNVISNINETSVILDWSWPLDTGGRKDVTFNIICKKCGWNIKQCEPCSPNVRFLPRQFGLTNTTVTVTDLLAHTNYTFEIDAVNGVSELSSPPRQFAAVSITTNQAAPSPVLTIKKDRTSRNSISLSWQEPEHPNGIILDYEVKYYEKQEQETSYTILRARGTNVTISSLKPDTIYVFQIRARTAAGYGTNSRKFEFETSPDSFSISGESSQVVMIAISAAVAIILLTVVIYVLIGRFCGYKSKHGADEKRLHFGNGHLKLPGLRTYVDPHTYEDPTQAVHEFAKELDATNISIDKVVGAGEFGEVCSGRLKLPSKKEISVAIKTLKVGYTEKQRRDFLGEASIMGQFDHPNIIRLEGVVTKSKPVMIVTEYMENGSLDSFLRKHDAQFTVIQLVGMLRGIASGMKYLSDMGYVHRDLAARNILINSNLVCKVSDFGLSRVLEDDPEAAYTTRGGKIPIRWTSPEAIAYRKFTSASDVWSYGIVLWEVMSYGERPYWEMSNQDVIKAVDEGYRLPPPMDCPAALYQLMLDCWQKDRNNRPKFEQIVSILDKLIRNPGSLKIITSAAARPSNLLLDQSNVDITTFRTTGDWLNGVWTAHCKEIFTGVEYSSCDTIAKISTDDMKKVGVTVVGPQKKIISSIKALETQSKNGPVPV
# [9] = molecular target: T4, Ephrin type-A receptor 3 (Homo sapiens); conditions: at 10 µM
# [10] = molecular target: Ephrin type-A receptor 4 (Homo sapiens) (UniProt P54764); conditions: at 1 µM
# Ephrin type-A receptor 4 (Homo sapiens), sequence (P54764 whole entry): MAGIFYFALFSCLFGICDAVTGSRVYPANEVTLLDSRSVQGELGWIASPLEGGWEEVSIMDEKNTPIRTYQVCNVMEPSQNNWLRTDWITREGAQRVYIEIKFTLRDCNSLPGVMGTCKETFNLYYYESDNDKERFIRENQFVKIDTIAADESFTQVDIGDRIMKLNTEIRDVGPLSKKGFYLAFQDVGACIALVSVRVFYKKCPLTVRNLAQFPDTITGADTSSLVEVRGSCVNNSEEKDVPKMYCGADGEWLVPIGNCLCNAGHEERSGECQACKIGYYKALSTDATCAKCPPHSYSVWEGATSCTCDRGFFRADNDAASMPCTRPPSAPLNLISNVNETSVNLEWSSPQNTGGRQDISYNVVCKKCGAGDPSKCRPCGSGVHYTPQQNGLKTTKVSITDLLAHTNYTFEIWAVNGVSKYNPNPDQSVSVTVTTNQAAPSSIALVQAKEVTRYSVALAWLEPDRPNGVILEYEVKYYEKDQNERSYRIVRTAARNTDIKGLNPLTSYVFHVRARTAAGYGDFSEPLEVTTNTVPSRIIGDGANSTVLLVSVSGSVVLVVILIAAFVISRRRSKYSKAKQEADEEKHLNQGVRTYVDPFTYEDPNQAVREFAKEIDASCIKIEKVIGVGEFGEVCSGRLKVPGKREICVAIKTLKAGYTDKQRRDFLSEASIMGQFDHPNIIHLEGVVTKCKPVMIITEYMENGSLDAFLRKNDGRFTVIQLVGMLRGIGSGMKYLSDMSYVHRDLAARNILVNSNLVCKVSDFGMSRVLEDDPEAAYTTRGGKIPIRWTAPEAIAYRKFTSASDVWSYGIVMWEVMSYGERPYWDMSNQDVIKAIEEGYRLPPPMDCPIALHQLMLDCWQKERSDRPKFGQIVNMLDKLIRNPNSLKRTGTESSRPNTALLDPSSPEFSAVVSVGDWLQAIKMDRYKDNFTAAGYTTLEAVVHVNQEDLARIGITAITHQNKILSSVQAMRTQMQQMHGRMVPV
# [11] = molecular target: Ephrin type-A receptor 4 (Homo sapiens) (UniProt P54764); conditions: at 10 µM
# [12] = molecular target: Ephrin type-A receptor 5 (Homo sapiens) (UniProt P54756); conditions: at 1 µM
# Ephrin type-A receptor 5 (Homo sapiens), sequence (P54756 whole entry): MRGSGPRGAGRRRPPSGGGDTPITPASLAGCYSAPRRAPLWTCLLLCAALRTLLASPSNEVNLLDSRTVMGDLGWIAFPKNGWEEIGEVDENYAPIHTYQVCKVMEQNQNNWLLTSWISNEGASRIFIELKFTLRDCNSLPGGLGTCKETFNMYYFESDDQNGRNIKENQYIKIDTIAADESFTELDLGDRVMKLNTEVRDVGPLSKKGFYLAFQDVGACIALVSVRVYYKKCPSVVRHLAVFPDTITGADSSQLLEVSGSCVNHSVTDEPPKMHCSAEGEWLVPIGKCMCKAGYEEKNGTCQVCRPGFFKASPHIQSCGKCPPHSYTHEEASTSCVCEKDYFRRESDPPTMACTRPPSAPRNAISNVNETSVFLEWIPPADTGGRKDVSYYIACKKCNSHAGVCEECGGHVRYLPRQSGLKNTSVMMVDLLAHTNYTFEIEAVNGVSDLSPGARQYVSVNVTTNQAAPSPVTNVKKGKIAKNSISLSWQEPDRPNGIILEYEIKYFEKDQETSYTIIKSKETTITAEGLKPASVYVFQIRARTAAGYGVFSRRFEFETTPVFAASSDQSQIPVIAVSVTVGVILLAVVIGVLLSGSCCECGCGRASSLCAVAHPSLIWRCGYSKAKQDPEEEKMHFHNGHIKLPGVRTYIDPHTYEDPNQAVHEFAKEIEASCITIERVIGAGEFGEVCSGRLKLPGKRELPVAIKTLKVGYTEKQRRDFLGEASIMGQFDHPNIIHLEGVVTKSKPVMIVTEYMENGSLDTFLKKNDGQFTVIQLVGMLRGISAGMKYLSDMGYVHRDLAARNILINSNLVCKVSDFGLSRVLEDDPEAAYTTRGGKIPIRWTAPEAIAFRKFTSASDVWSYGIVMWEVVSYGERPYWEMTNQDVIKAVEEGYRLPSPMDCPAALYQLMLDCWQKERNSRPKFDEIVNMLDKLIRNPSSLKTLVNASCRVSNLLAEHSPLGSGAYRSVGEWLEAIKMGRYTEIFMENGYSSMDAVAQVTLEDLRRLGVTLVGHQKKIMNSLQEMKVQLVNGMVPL
# [13] = molecular target: Ephrin type-A receptor 5 (Homo sapiens) (UniProt P54756); conditions: at 10 µM
# [14] = molecular target: Ephrin type-A receptor 7 (Homo sapiens) (UniProt Q15375); conditions: at 1 µM
# Ephrin type-A receptor 7 (Homo sapiens), sequence (Q15375 28-998 limits assumed): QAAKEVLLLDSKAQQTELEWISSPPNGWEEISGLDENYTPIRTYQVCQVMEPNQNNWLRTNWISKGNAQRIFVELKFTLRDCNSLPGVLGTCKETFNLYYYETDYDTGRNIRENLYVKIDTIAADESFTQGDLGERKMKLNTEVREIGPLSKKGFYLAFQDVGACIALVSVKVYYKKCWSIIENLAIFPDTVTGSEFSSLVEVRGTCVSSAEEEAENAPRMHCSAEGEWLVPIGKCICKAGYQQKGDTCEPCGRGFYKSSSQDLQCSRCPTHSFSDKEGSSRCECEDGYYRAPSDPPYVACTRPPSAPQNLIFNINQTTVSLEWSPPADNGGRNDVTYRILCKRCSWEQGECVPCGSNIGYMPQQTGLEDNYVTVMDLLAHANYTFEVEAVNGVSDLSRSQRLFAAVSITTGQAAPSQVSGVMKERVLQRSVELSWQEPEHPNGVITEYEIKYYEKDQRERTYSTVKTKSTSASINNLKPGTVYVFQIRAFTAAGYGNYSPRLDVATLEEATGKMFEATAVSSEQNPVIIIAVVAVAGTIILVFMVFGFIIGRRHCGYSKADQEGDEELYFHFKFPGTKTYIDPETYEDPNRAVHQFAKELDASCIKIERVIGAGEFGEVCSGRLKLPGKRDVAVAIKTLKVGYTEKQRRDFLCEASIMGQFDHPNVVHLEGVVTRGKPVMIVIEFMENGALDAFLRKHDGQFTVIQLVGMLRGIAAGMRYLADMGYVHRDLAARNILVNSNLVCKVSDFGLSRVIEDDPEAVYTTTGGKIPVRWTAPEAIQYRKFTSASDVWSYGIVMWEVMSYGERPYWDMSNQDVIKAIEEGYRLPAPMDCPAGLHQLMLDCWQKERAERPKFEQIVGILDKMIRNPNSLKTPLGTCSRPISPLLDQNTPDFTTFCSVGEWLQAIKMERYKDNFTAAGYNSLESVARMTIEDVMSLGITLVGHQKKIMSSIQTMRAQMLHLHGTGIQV
# [15] = molecular target: Ephrin type-A receptor 7 (Homo sapiens) (UniProt Q15375); conditions: at 10 µM
# [16] = molecular target: T5, Ephrin type-A receptor 8 (Homo sapiens) (UniProt P29322); conditions: at 1 µM
# T5 sequence (whole entry): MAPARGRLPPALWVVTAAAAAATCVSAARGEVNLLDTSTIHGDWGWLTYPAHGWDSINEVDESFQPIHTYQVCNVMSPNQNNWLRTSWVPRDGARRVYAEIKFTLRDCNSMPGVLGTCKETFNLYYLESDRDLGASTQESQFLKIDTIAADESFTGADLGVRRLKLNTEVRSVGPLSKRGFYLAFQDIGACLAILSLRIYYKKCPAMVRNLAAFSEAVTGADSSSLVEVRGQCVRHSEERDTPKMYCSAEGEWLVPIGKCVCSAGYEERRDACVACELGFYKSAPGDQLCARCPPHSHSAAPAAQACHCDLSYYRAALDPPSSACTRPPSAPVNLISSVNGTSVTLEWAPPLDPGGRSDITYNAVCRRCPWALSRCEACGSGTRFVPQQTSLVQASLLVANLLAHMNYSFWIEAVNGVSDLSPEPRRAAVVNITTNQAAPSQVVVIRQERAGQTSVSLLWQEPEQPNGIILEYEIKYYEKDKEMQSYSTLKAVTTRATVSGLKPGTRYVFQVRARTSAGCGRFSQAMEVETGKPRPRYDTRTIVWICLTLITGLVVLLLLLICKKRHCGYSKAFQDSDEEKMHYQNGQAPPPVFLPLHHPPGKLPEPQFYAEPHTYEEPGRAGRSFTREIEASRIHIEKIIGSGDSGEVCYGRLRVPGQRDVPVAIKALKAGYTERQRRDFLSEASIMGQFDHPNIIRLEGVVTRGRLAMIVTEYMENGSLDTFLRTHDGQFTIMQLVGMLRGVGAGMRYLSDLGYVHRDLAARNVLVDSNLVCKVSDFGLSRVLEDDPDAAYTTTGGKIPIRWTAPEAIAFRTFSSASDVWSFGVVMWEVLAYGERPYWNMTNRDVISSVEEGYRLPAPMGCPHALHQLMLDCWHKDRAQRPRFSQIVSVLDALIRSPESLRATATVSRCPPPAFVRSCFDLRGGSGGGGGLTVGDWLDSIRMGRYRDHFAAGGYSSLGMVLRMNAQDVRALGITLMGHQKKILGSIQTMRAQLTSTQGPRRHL
# [17] = molecular target: T5, Ephrin type-A receptor 8 (Homo sapiens); conditions: at 10 µM
# [18] = molecular target: T6, Ephrin type-B receptor 1 (Homo sapiens) (UniProt P54762); conditions: at 1 µM
# T6 sequence (whole entry): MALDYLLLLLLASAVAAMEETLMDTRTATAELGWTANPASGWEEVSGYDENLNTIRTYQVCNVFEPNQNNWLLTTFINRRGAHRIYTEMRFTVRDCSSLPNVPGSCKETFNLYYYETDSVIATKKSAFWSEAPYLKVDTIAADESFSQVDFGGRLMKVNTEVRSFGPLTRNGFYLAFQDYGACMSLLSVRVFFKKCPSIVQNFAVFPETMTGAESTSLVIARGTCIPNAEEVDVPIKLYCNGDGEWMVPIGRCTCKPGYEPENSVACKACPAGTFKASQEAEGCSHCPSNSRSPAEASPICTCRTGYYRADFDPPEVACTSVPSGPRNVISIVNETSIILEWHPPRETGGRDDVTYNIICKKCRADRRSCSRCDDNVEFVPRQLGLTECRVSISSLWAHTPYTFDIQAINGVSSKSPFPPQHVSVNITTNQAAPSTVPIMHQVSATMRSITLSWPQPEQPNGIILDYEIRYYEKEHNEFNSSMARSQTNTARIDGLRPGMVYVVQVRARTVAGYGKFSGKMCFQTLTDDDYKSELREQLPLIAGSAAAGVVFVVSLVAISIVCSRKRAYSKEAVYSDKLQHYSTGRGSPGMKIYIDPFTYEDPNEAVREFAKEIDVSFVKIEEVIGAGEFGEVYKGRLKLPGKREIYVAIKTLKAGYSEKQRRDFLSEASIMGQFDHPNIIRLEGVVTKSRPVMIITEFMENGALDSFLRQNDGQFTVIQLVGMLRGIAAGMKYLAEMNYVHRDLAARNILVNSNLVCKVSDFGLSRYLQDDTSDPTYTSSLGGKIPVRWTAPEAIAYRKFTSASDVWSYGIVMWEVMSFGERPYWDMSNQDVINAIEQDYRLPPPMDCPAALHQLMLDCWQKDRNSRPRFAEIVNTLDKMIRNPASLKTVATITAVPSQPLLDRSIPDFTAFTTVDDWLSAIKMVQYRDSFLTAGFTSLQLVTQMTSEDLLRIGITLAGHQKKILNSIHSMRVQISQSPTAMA
SMILES,residual activity [1],residual activity [2],residual activity [3],residual activity [4],residual activity [5],residual activity [6],residual activity [7],residual activity [8],residual activity [9],residual activity [10],residual activity [11],residual activity [12],residual activity [13],residual activity [14],residual activity [15],residual activity [16],residual activity [17],residual activity [18]
CO[C@H]1[C@@H](OC)C[C@H](C)[C@@H](OC)C2=CC(=O)C=C(NC(=O)/C(C)=C/C=C/[C@H](OC)[C@@H](OC(N)=O)/C(C)=C/[C@@H]1C)C2=O,88%,95%,101%,94%,102%,105%,113%,101%,85%,110%,112%,107%,95%,95%,96%,96%,105%,109%
CC(=O)c1ccc(N2CCOCC2)cc1O,,108%,92%,94%,110%,102%,,107%,94%,,104%,,101%,101%,90%,100%,93%,93%
Cc1nc(-c2ccccc2)c(-c2ccncc2)o1,77%,99%,87%,103%,81%,93%,59%,92%,77%,109%,102%,35%,29%,94%,89%,65%,54%,63%
O=C1Nc2ccc(Br)cc2/C1=C\c1cc2c([nH]1)CCCC2,40%,97%,99%,,105%,112%,97%,108%,,106%,103%,110%,,,,,101%,101%
O=C(O)c1ccc2c3c1cccc3c(=O)n1c3ccccc3nc21,13%,54%,11%,103%,89%,88%,102%,103%,91%,106%,104%,102%,100%,104%,88%,103%,93%,107%

# Source: ChEMBL document CHEMBL2218924, “A broad activity screen in support of a chemogenomic map for kinase signalling research and drug discovery” (Biochem J, 2013)
